Reference: PubChem BioAssay (NCATS)
Results filed as inconclusive are left out. Activity calls are given as the source filed them. Unless noted, calls come from the whole dose curve; as a rule, active = well fitted curve in the direction sought with a large enough effect; inconclusive = small, poorly fitted or top-dose-only effect, or another doubt; inactive = no such curve, though single readings can be large; an effect the other way counts as inactive or inconclusive.

Legend:
[1] = qHTS for differential inhibitors of proliferation of Plasmodium falciparum line GB4 (AID 1816); details: Potency: Plasmodium falciparum GB4 proliferation inhibition;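 note: parasite growth measured after 72 h incubation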; note: potency is the fitted concentration of half-maximal effect
[2] = qHTS for differential inhibitors of proliferation of Plasmodium falciparum line 3D7 (AID 1876); note: potency is the fitted concentration of half-maximal effect
[3] = qHTS for differential inhibitors of proliferation of Plasmodium falciparum line D10 (AID 1877);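 note: parasites grown with compound for 72 h before DNA staining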; note: potency is the fitted concentration of half-maximal effect
[4] = qHTS for differential inhibitors of proliferation of Plasmodium falciparum line Dd2 (AID 1882); details: Potency: Plasmodium falciparum Dd2 proliferation inhibition; note: nearly all actives have a fitted effect of over 65% in size; note: potency is the fitted concentration of half-maximal effect
Description: NIH Molecular Libraries Probe Production Network [MLPCN]
NIH National Institute of Allergy and Infectious Diseases [NIAID]
(§1) NIH Chemical Genomics Center [NCGC]
Assay Provider: Xinzhuan Su, NIAID
Plasmodium falciparum is a virulent malarial parasite that kills 1-2 million people worldwide each year. Transmitted by mosquitoes, the sporozoite form of the parasite enters the blood stream to infect hepatocytes, where they become merozoites that infect red blood cells (erythrocytes). Within erythrocytes, merozoites begin a […] cycle of growth and division, after which the parasite is released to infect new red blood cells. Gametocytes, which form within erythrocytes as well, circulate in the bloodstream and are ingested by the mosquito, thereby completing the life cycle. To profile malarial isolates for differential chemical responses and to identify inhibitors of malarial growth, an assay that measures P. falciparum growth and replication within erythrocytes was employed. This assay uses a DNA binding fluorescent dye (SYBR Green) to detect parasite DNA following cell lysis. Because mature erythrocytes lack DNA, only Plasmodium-derived DNA is detected. The P. falciparum line Dd2, derived from a malarial isolate from […], was used.
NCGC Assay Protocol Summary:
The SYBR Green viability assay was adapted from a method described previously (Plouffe et al., 2008). For screening 3 ul culture medium was dispensed into 1536 well black clear bottom plates (Aurora Biotechnologies) using a Multidrop Combi (Thermo Fisher Scientific Inc.), 23 nL compounds in DMSO were added by a pin tool (Kalypsys), and 5 ul of erythrocytes infected with P. falciparum line Dd2 (0.3% parasitemia, 2.5% hematocrit final concentration) were added. The plates were incubated at 37 C in a humidified incubator in 5% CO2 for 72 h, and 2 ul lysis buffer (20 mM Tris HCl, 10 mM EDTA, […]% saponin, 1.6% triton X, 10X SYBR Green I supplied as 10,000X […] by Invitrogen) was added to each well. The plates were mixed for 25 sec with gentle shaking and incubated overnight at room temperature in the dark. The following morning, fluorescence intensity at 485(14) nm excitation and 535(25) nm emission wavelengths was measured on an EnVision (Perkin Elmer) plate reader. Plate reads were normalized relative to the control inhibitor (0.29 uM artemisinin) and vehicle (DMSO) wells present on each plate and then corrected by an algorithm using vehicle-only control plates at the beginning and end of the compound plate stack.
Plouffe D, Brinker A, McNamara C, Henson K, Kato N, Kuhen K, Nagle A, Adrian F, Matzen JT, Anderson P, Nam TG, Gray NS, Chatterjee A, Janes J, Yan SF, Trager R, Caldwell JS, Schultz PG, Zhou Y, Winzeler EA. […] Proc Natl Acad Sci U S A. 2008, 105(26), pp 9059-64.

[5] = qHTS for differential inhibitors of proliferation of Plasmodium falciparum line W2 (AID 1883); details: Potency: Plasmodium falciparum W2 proliferation inhibition;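 note: parasites grown with compound for 72 h before lysis and staining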; note: potency is the fitted concentration of half-maximal effect
[6] = qHTS for differential inhibitors of proliferation of Plasmodium falciparum line HB3 (AID 1886); details: Potency: Plasmodium falciparum HB3 proliferation inhibition;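 note: parasites grown with compound for 72 h before SYBR Green readout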; note: potency is the fitted concentration of half-maximal effect
[7] = qHTS Assay for Modulators of Human Peripheral Myelin Protein 22 (PMP22) Expression/Activity (AID 1967; active = well fitted curve in the direction sought with a large enough effect in the signal ratio; the % refers to the signal ratio)
In short: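 MSC80 mouse Schwann cells stably carrying Pmp22 promoter–green click beetle luciferase plus EF-alpha–red luciferase control were dosed for 24h at 37 °C. Dual-colour luminescence was filter-overlap corrected; %Activity came from green/red ratio versus untreated cells.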

[8] = molecular target: Ferritin light chain (Equus caballus) (UniProt P02791); assay: qHTS Validation Assay for Identification of Novel General Anesthetics (AID 2323); note: series mostly up to about 77 µM
Chain of Ferritin light chain (Equus caballus) (P02791 2-175 limits assumed): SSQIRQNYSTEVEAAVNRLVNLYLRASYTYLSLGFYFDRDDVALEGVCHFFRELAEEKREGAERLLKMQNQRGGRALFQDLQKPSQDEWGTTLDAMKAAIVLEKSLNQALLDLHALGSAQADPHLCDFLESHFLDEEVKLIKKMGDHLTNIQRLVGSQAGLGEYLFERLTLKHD
In short: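 Competitive displacement of profluorescent 1-aminoanthracene (1-AMA, 50% saturated solution in PBS) from 10 uM horse-spleen apoferritin. Compounds incubated 10 min at room temperature; fluorescence read at 380 nm excitation/535 nm emission, normalized to free 1-AMA and complex, fitted with four-parameter Hill equation.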

[9] = molecular target: ATP-dependent DNA helicase Q1 (Homo sapiens) (UniProt P46063); assay: qHTS Validation Assay for Inhibitors of RecQ-Like Dna Helicase 1 (RECQ1) (AID 2353)
Chain of ATP-dependent DNA helicase Q1 (Homo sapiens) (P46063 whole entry, looked up): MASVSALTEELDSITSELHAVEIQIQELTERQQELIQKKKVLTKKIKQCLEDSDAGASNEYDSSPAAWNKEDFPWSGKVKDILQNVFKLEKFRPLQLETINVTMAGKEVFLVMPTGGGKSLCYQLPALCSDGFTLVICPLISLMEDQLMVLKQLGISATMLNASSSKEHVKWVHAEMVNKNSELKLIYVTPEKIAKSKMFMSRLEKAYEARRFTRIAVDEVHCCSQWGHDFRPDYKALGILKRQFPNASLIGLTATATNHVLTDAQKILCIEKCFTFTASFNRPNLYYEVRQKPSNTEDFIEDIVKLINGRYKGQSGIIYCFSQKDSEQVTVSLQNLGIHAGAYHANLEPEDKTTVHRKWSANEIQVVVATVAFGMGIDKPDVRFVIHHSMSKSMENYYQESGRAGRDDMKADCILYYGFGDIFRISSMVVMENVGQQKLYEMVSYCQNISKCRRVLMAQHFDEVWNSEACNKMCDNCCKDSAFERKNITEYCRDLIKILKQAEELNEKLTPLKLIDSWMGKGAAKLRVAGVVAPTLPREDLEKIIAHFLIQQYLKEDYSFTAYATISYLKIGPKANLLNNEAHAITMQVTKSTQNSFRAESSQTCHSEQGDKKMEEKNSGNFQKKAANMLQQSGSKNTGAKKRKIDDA
In short: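 RECQ1T1 50 nM; forked duplex (20 bp + 30-nt ss tails) 200 nM, ATP 2 mM final; pH 8.0, 2 mM MgCl2, 2.5 ug/ml poly(dI-dC); 15 min compound preincubation; discontinuous kinetic read over 2 h at RT.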

[10] = qHTS Assay for Identification of Small Molecule Inducers of Hypoxia Response (AID 2120; active = well fitted curve in the direction sought with a large enough effect in the signal ratio, with a control signal flat, not every such curve was filed as active; the % refers to the signal ratio)
Description: as §1
NIH Molecular Libraries Screening Centers Network [MLSCN]
National Institutes of Environmental Health Sciences [NIEHS]
National Toxicology Program [NTP]
Hypoxia-inducible factor-1 (HIF-1) is the major hypoxia-regulated transcription factor that controls cellular responses to low oxygen concentration. HIF-1 is composed of two subunits: hypoxia responsive HIF-1a and constitutively expressed HIF-1b, which is also known as aryl hydrocarbon receptor nuclear translocator. During hypoxic conditions, HIF-1a heterodimerizes with HIF-1b and translocates into the nucleus where the HIF-1 complex binds to the hypoxia-response element (HRE) and activates expression of target genes such as VEGF (vascular endothelial growth factor). The HIF-1 pathway is essential to normal growth and development, and is involved in the pathophysiology of cancer, inflammation, and ischemia.
Using a beta-lactamase reporter-gene under control of the hypoxia response element, a cell-based assay [CellSensor(TM) HRE-bla ME-180 developed by Invitrogen Corp.] was used to measure hypoxia-induced signaling. Library compounds were measured for their ability to induce the reporter gene activity. Compounds were screened in a titration series in 1536-well format. The inducers were identified based on the AC50 values derived from the screening data.
NCGC Assay Protocol Summary
2500 cells/5uL in Opti-MEM medium containing 0.5% dialyzed FBS, 0.1 mM NEAA, 1 mM sodium pyruvate and 10 mM HEPES was dispensed into 1536-well plates and cells were cultured at 37 degrees Celsius for 4-5 hours and then 23 nL of compounds or DMSO were delivered to each well using a pin tool. The plates were incubated at 37 degrees Celsius for 17 hours. 1 uL of CCF4-dye mixture was added to each well. After incubated at room temperature for 2.5 hours the plates were measured on an EnVision plate reader at Excitation 405nm, Emission1=460nm and Emission 2=530nm. The %Activity was determined from the ratio of 460nm/530nm.

Measured: Potency

O=C(O)C1CCCN(CCC=C(c2ccccc2)c2ccccc2)C1 (configuration not stated)
not listed: [10]
inactive: all other assays above

Cc1noc(NS(=O)(=O)c2ccc(N)cc2)c1C
inactive: [10]

CC(C)(C)NC(=O)[C@H]1CC[C@H]2[C@@H]3CC[C@H]4NC(=O)C=C[C@]4(C)[C@H]3CC[C@]12C
inactive: [4] | [8] | [9]
active: [5] 10 µM

CCN1CCCC1CNC(=O)c1cc(S(N)(=O)=O)ccc1OC (configuration not stated)
not listed: [10]
inactive: all other assays above

COc1cc2ncnc(Nc3cccc(Cl)c3)c2cc1OC
active: [1] 6.31 µM | [2] 2.51 µM | [3] 5.62 µM | [5] 7.94 µM | [6] 10 µM
inactive: [8] | [9]

CC(=O)Oc1ccccc1C(=O)Nc1ncc([N+](=O)[O-])s1
inactive: [10]

N=C(N)c1ccc(OCCCCCOc2ccc(C(=N)N)cc2)cc1
inactive: [10]

CCN(CC)CC#CCOC(=O)C(O)(c1ccccc1)C1CCCCC1 (configuration not stated)
active: [1] 5.01 µM | [2] 7.08 µM | [3] 12.6 µM | [4] 8.91 µM | [5] 2.24 µM | [6] 8.91 µM
inactive: [9]

COc1ccc2cc3[n+](cc2c1OC)CCc1cc2c(cc1-3)OCO2
inactive: [10]

CC(=O)[C@H]1CC[C@H]2[C@@H]3CCC4=CC(=O)CC[C@]4(C)[C@H]3CC[C@]12C
inactive: [9]

O=C(O)c1cc(=O)[nH]c(=O)[nH]1
inactive: [10]

Cc1ccc(S(=O)(=O)N[C@@H](Cc2ccccc2)C(=O)CCl)cc1
inactive: [3] | [6] | [8] | [9]
active: [5] 11.2 µM

CC1=C(C(=O)O)N2C(=O)[C@@H](NC(=O)C(N)c3ccccc3)[C@H]2SC1 (some centres not stated)
not listed: [10]
inactive: all other assays above

OCc1ccc(-c2nn(Cc3ccccc3)c3ccccc23)o1
active: [5] 8.91 µM
inactive: [3] | [8] | [9]

NC(=O)c1cccc(N)c1
not listed: [7] | [10]
inactive: all other assays above

CC(C)NCC(O)c1ccc(NS(C)(=O)=O)cc1 (configuration not stated)
not listed: [5] | [10]
inactive: all other assays above

Cc1ccnc2c1NC(=O)c1cccnc1N2C1CC1
inactive: [10]

CCCCS(=N)(=O)CCC(N)C(=O)O (configuration not stated)
not listed: [5] | [10]
inactive: all other assays above

Nc1nc(N)c2nc(CNc3ccc(C(=O)NC(CCC(=O)O)C(=O)O)cc3)cnc2n1 (configuration not stated)
inactive: [2] | [4] | [5] | [6] | [7] | [9]

NC(N)=NC(N)=NCCc1ccccc1
inactive: [10]
